# According to PubChem BioAssay AID1822 (The Scripps Research Institute Molecular Screening Center, 2009):
# Hit rate of the full screen: of about 290,000 compounds, about 3,500 (1.2%) were called active. The sample as a whole holds a higher share of actives than the screen did. A number with no mark means an inactive call.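 Rule for the calls: active = inhibition above the campaign mean inhibition over all tested compounds plus 3 SD (cut at about 28% in these data); inactive = the rest.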
# Test system: M18 aspartyl aminopeptidase (Plasmodium falciparum 3D7)
# Test: inhibition of P. falciparum M18 aminopeptidase – biochemical, QFRET, recombinant enzyme, primary screen (AID 1822);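 note: 0% = plate median of test compound wells and 100% = 2 mM ZnCl2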
# Settings: recombinant PfM18AAP, H-Glu-NHMec fluorogenic cleavage; at 7.35 µM; hits give high values
row,SMILES,inhibition
1,Cc1ccc(NNC(=O)c2c(F)cccc2Cl)cc1Cl,5.54%
2,OCCN1CCN(C(=S)c2ccc(-c3ccccc3)cc2)CC1,50% (active)
3,O=C(CC(n1cncn1)C(Cl)(Cl)Cl)c1ccc([N+](=O)[O-])cc1 (configuration not stated),55.3% (active)
4,CC(=O)N(c1ccc2oc(=O)sc2c1)S(=O)(=O)c1ccc(C)cc1,32.7% (active)
5,O=C(CCN1C(=O)/C(=C/c2cccs2)SC1=S)NNC(=O)c1cccc(O)c1,-2.41%
6,COc1ccc(C(=O)NC2CC(C)(C)Cc3c2cnn3-c2ccccc2)c(OC)c1 (configuration not stated),0.86%
7,COc1ccc(Cl)cc1NC(=O)CCS(=O)(=O)c1ccc(Br)cc1,-8.04%
8,CCN1/C(=C/c2ccc3ccc(C)cc3[n+]2CC)Sc2ccccc21,-2.79%
9,O=C(O)c1cccc(N2C(=O)Nc3ccccc3N2O)c1,-0.41%
10,O=c1[nH]c(=S)[nH]c2[nH]c(=S)[nH]c12,43.7% (active)
11,CC(=O)c1c(-c2ccccc2)c2ccccc2[nH]c1=O,-2.54%
12,COc1ccccc1C(=O)Nn1cnnc1,18.1%
13,Cc1cc(-c2ccc(/C=N/n3cnnc3)o2)c([N+](=O)[O-])cc1C,44.5% (active)
14,Cn1c2ccc(F)cc2c2nnc(NN)nc21,30.3% (active)
15,COc1ccc(C)cc1Nc1nc(C)nc2c1oc1ccccc12,2.6%
16,CC(=O)c1ccc(NC(=O)c2ccc(-n3cncn3)c([N+](=O)[O-])c2)cc1,-11.7%
17,O=C(c1ccc(Cl)c(S(=O)(=O)N2CCCCC2)c1)N1CCCCCC1,-4.84%
18,O=C(O)C1CCC(CNS(=O)(=O)c2ccc(Br)cc2)CC1 (configuration not stated),-15.2%
19,Cc1nc2ccc(S(=O)(=O)NCC(=O)O)cc2s1,51.8% (active)
20,O=C(/C=C/Nc1ccccc1OC(F)(F)F)C(F)(F)F,-3.52%
21,O=C(NNS(=O)(=O)c1ccc(F)cc1)C1CCCCC1,-0.96%
22,COc1cc(NC(=S)N2CCCC(C)C2)cc(OC)c1OC (configuration not stated),16.2%
23,O=C(Nn1cnc2ccccc2c1=O)c1ccc([N+](=O)[O-])cc1Cl,-1.63%
24,CC1C/C(=N/NC(=O)c2cccs2)CC(C)(C)C1 (configuration not stated),-19.4%
25,Cc1cccc([C@@H]2[C@@H]3C(=O)N(C)C(=O)[C@@H]3[C@@H]3C(=O)Nc4ccccc4C(=O)N23)c1,-3.83%

row,SMILES,inhibition
1,CCc1[nH]nc(C(=O)N2CCCC(CO)(Cc3ccc(F)cc3F)C2)c1C (configuration not stated),-13.6%
2,Oc1ccc(N2CCN(C(=S)NCc3ccccc3)CC2)cc1,36.6% (active)
3,COc1cc(/C=N/Nc2nc3ccccc3s2)ccc1O,4.41%
4,COCCCNC(=O)CN1C(=O)CSc2ccc(S(=O)(=O)N3CCOCC3)cc21,6.04%
5,COc1ccc(CNc2nc3c(c(=O)[nH]c(=O)n3C)n2Cc2ccccc2)cc1,7.49%
6,COc1ccc(CNC(=O)c2c[nH]c3c(OC)cc(OC)cc3c2=O)cc1,2.86%
7,O=S1(=O)CCOC[C@H](CC2CCCCC2)N1Cc1ccc(F)cc1,-13.1%
8,Cc1cc(C)nc(Nc2cc([N+](=O)[O-])ccc2C)n1,-2.82%
9,CC/C(C)=N/Nc1nc2sc3c(c2c(=O)[nH]1)CC(C)(C)OC3,48.8% (active)
10,CC1CC2=C(CC1/C=N/NC(N)=S)C(C)(C)CCC2 (configuration not stated),30.5% (active)
11,COc1cccc2cc(C(=O)NCc3ccc(C)cc3)c(=N)oc12,3.31%
12,S=c1[nH]c(-c2cccs2)cn1-c1ccccc1,38.5% (active)
13,CCOC(=O)c1c(-c2ccccc2)oc2cc(Br)c(O)cc12,-7.24%
14,O=C(COc1ccccc1Cl)Nc1ccc(C(=O)c2ccc(C(=O)O)cc2)cc1,-8.1%
15,C/C(CC1CC(C)(C)OC1=O)=N/Nc1nc(-c2ccccc2)cs1 (configuration not stated),6.59%
16,O=C(Cc1ccccc1)NC(=S)Nc1ccc(N2CCCCC2)cc1,-3.44%
17,CCOc1ccc(N/C=C/C(=O)c2ccccc2)cc1,0.48%
18,CC(OC(=O)c1ccc2noc(-c3ccccc3)c2c1)C(N)=O (configuration not stated),31.9% (active)
19,CCN(CC)S(=O)(=O)c1cc([N+](=O)[O-])ccc1NNC(=O)Nc1ccccc1,48.1% (active)
20,Cc1c(/C=N\NC(=O)c2cc3ccccc3o2)c2ccccc2n1C,0.69%
21,CC(=O)N1c2ccc(S(=O)(=O)N3CCC(C(=O)NC4CCCCC4C)CC3)cc2CC1C (configuration not stated),17.8%
22,COc1ccccc1Cc1nc(-c2ccc(C)cc2)no1,0.56%
23,CCC(c1nnnn1C(C)(C)C)N(Cc1cc2cccc(C)c2n2nnnc12)C1CCCC1 (configuration not stated),-1.66%
24,Cc1cccn2c(=O)c3cc(C(=O)NCC4CCCO4)c(=N)n(Cc4ccc(F)cc4)c3nc12 (configuration not stated),5.3%
25,COc1cccc2sc(Nc3nc(C)c(C(C)=O)s3)nc12,7.92%

row,SMILES,inhibition
1,O=C1c2cccc3c([N+](=O)[O-])ccc(c23)C(=O)N1CC1CCCO1 (configuration not stated),4.32%
2,Cc1ccc(-n2c(N)c(C(=O)N3CCOCC3)sc2=S)c(C)c1,4.98%
3,Cc1cc(=O)n2nc(N3CCCC(C(=O)NCc4cccc(Cl)c4)C3)sc2n1 (configuration not stated),0.59%
4,O=C(Nc1nsc(-c2ccccc2)n1)c1ccncc1,-9.47%
5,S=C(NCCc1ccccc1)N1CCCCC1,-5.18%
6,Oc1ccc(/C=N/Nc2ccc(C(F)(F)F)cn2)cc1O,34.4% (active)
7,COC(=O)[C@@H]1CCCN1C(=O)c1cc(COc2cccc3cccnc23)on1,3.55%
8,Cc1c(C)n(Cc2ccc(Cl)cc2)c2ccc(C(=O)NCCCN3CCOCC3)cc12,-3.58%
9,O=C(c1cnc(Cl)c(Cl)c1)N1CCN(S(=O)(=O)c2ccc(F)cc2)CC1,-8.29%
10,CN(C)S(=O)(=O)c1ccc2oc(SCC(=O)Nc3ccccc3F)nc2c1,2.13%
11,COc1cccc(C(=O)NNS(=O)(=O)c2ccc(F)cc2)c1,10.3%
12,Cc1nc2nc(COc3ccccc3)[nH]n2c(=O)c1Cc1ccccc1,5.29%
13,COc1ccccc1N1CCN(C(=O)CSc2ncnc3c2cnn3-c2ccc(C)c(C)c2)CC1,-5.63%
14,COC(=O)c1c(NC(=O)C2CC(C)=C(C)CC2C(=O)O)sc2c1CCCCC2 (configuration not stated),-0.05%
15,COc1ccc(OC)c(Nc2nc(-c3ccc(O)c(O)c3)cs2)c1,56.5% (active)
16,CN(C)S(=O)(=O)c1ccc(N2CCCC2)c(C(=O)Nc2cccc(F)c2)c1,-1.31%
17,O=S(=O)(c1ccc(Cl)cc1)c1nc(-c2ccccc2F)oc1NCCN1CCOCC1,1.96%
18,Cc1ccc(C(=O)Cn2cc([N+](=O)[O-])nc2C)cc1,1.83%
19,S=c1[nH]nc2c3c4c(sc3ncn12)CCCC4,38.3% (active)
20,COc1ccc(C(=O)O/N=C(\N)c2ccccn2)cc1[N+](=O)[O-],-11.1%
21,O=C(NC1CC1)c1ccc2c(c1)NC(=O)c1ccccc1S2,-6.63%
22,C=CCNC(=O)c1ccccc1SCc1c(C)noc1C,-1.38%
23,O=C(c1cccs1)N(Cc1cc2ccccc2[nH]c1=O)CC1CCCO1 (configuration not stated),2.59%
24,CCOc1ccc(C(=O)Nc2cccc(SC)c2)cc1,-1.4%
25,COc1ccc(N2CCN(C(=S)Nc3ccc(S(N)(=O)=O)cc3)CC2)cc1,46.7% (active)

row,SMILES,inhibition
1,COCCCNC(=O)C1CC(=O)N(CCc2ccc(F)cc2)C1 (configuration not stated),2.65%
2,CCn1c(SCC(=O)NC2CC2)nnc1-c1ccncc1,-8.99%
3,O=C(CN1CCN(c2cccc(Cl)c2)CC1)Nc1ccc(S(=O)(=O)N2CCOCC2)cc1,-3.74%
4,CCc1ccc(NC(=O)N2CCc3ccccc3C2)cc1,-1.34%
5,Cc1onc(C(=O)Nc2ccc3c(c2)OCO3)c1[N+](=O)[O-],-1.41%
6,O=C(Oc1ccc(Br)cc1C(=S)N1CCOCC1)c1cccc([N+](=O)[O-])c1,36.5% (active)
7,CCOc1ccccc1NC(=O)NC1CCCCCCC1,-2.13%
8,CCOC(=O)c1cccc(NC(=O)CN2C(=O)C3CC=CCC3C2=O)c1 (configuration not stated),0.39%
9,COc1ccccc1-c1nnc(SCC(=O)Nc2ccccc2)o1,17.1%
10,COC(=O)C1[C@H]2SC(C)(C)C(C(=O)OC)N2C(=O)N1Cc1nc2ccccc2s1 (some centres not stated),2.76%
11,Cc1onc(C(=O)NN)c1-c1csc(COc2ccccc2)n1,-8.62%
12,COC(=O)/C=C\C(=O)Nc1cccc([N+](=O)[O-])c1,-7.77%
13,COc1cc(NC(=O)C2=CC(c3ccco3)=NS(=O)(=O)N2C)cc(OC)c1OC,3.32%
14,COc1ccc(OC)c(C(O)c2nc3ccccc3n2C)c1 (configuration not stated),2.35%
15,C/C(=N\Nc1cccc(C(=O)O)c1)c1ccc2c(c1)Nc1ccccc1S2,28.6% (active)
16,O=C(Nc1ncc([N+](=O)[O-])s1)C1COc2ccccc2O1 (configuration not stated),12%
17,CN(C(=O)CC1C(=O)NCCN1Cc1ccc2ccccc2c1)C1CCOCC1 (configuration not stated),9.14%
18,C=CCSc1nc2c(c(=O)[nH]c(=O)n2C)n1Cc1ccccc1,-7.79%
19,CC1=C(C)C(=O)OC(C(C)C2CCC3C4CC=C5CC(OC6OC(COC7OC(CO)C(O)C(O)C7O)C(O)C(O)C6O)CC(O)C5(C)C4CCC23C)C1 (configuration not stated),3.15%
20,Cc1[nH][nH]c(=O)c1N=Nc1ccccc1,-5.94%
21,Cc1ccc(NC(=O)CSc2sc3c(O)cc(=O)[nH]c3c2C#N)cc1C,9.88%
22,O=c1[nH]c2ccccc2n2c(-c3ccccc3)nnc12,33.2% (active)
